Experimental data: PubChem BioAssay AID1117264 (The Scripps Research Institute Molecular Screening Center, 2014)
Among all 89,000 compounds or so, about 440 (0.49%) were called active.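 How the source made its calls: active means inhibition above the mean inhibition across all screened compounds plus 3 SD (cut at about 11% in these data); inactive means the rest.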 Only a selection was taken, and actives are over-represented in it overall.

biological target: RNA-editing ligase 1, mitochondrial (Trypanosoma brucei brucei) (UniProt P86926); assay: TbREL1 RNA ligase inhibitors, primary screen, biochemical, FRET fluorescence (AID 1117264); settings: TbREL1 RNA ligation, at 9.66 µM, stronger effect = higher value;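 further: 0% = plate median of test wells and 100% = NSC42067 control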
Sequence (P86926 whole entry, looked up): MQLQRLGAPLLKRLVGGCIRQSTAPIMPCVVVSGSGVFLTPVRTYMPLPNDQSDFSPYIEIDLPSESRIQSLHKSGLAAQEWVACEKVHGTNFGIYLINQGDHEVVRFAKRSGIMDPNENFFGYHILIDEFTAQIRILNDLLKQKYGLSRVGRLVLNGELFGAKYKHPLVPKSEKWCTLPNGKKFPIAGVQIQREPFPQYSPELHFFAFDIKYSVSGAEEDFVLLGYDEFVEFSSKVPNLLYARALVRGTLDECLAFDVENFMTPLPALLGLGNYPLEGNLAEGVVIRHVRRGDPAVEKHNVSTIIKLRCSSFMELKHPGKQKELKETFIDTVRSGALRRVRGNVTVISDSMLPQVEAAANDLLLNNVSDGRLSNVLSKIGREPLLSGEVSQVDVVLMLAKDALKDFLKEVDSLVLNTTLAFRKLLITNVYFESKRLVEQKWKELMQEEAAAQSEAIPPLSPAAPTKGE

Compound | inhibition
Cc1cc(C)cc(N(CC(=O)NC2CCCC2)C(=O)CCC(=O)Nc2cc(C)on2)c1 | 0.2% (inactive)
CCOc1ccc(-n2cnnn2)cc1S(=O)(=O)N1CCC(C)CC1C (stereo unspecified) | -0.48% (inactive)
COc1cc(NC(=O)C2CCCN(S(=O)(=O)c3ccc(C(C)(C)C)cc3)C2)cc(OC)c1 (stereo unspecified) | 5.8% (inactive)
O=S1(=O)CC(N2CCN(CCO)CC2)CN1Cc1cn(Cc2cccc(Cl)c2)nn1 (stereo unspecified) | 0.87% (inactive)
Cc1ccccc1NC(=S)N(CCCN1CCOCC1)Cc1cccs1 | -3.36% (inactive)
CCOc1ccc(NC(=O)CCCCCN2C(=O)[C@@H]3Cc4ccccc4CN3C2=O)cc1 | -0.69% (inactive)
CCN(C(=O)CSc1nnc(-c2ccc(OC(F)F)cc2)n1N)C1CCS(=O)(=O)C1 (stereo unspecified) | -0.55% (inactive)
COC(=O)C1CN(CCc2ccccc2)CCS(=O)(=O)N1Cc1cccc(Cl)c1 (stereo unspecified) | 1.04% (inactive)
O=C(Nc1ccc2nccnc2c1)c1ccco1 | -2.66% (inactive)
CC(=O)Nc1ccc(NC(=O)CSC2=NS(=O)(=O)c3ccccc3N2)cc1 | 2.64% (inactive)
O=C(Oc1cccc(NC2=NS(=O)(=O)c3ccccc32)c1)c1ccncc1 | 0.38% (inactive)
CCOc1ccc(NC(=O)CN(C)CC(=O)NC(C)c2ccccc2)cc1OCC (stereo unspecified) | 2.99% (inactive)
CC(C#N)OC(=O)c1cccnc1SCC(=O)Nc1ccc2c(c1)OCO2 (stereo unspecified) | -2.63% (inactive)
CCNc1nc(Oc2ccc(C(=O)OC)cc2)nc(N2CCOCC2)n1 | 3.37% (inactive)
COc1ccc(N2C(=O)CC(SC(C)C)C2=O)cc1 (stereo unspecified) | -3.91% (inactive)
O=C(Nc1cccc(F)c1)NC1CCCc2ccccc21 (stereo unspecified) | 4.99% (inactive)
O=C(c1ccc(CN2CCOCC2)cc1)N1CCN(c2ccccc2F)CC1 | -3.62% (inactive)
Cc1ccc(CN(Cc2cccnc2)C(=S)Nc2cccc(Cl)c2C)cc1 | -3.35% (inactive)
CC(=O)O[C@@]1(C(C)=O)CCC2[C@H]3C=C(C)C4=CC(=O)CC[C@@]4(C)C3CC[C@]21C (stereo partly specified) | 2.86% (inactive)
CCOc1cc2[nH]c(=O)n(Cc3ccc(C(=O)NCCCN4CCCC4=O)cc3)c(=O)c2cc1OCC | -3.44% (inactive)
COC(=O)C1=C(C)N(Cc2ccc(F)cc2)C(=S)NC1c1cccc(Cl)c1 (stereo unspecified) | -6.48% (inactive)
CCOC(=O)C1CCN(CC(=O)Nc2ccc(OC)c(S(=O)(=O)N3CCCCC3)c2)CC1 | 2.37% (inactive)
COCCN(Cc1ccccc1)C(=O)Cc1ccc(S(=O)(=O)N2CCOCC2)s1 | -2.32% (inactive)
COC(=O)c1c(C)c(C)nc(N)c1C#N | -2.53% (inactive)
O=C(CCNC(=O)Cn1ccc2ccccc2c1=O)NCCC1=CCCCC1 | -2.59% (inactive)
O=C(O)COCC(=O)NCc1csc2ccc(Cl)cc12 | 2.32% (inactive)

Compound | inhibition
Nc1nonc1-n1nnc(C(=O)N/N=C/C2CCCCC2)c1-c1ccccc1 | 2.56% (inactive)
COCC(=O)N(C)[C@H]1C[C@H]2c3cc(Oc4ccccc4C)ccc3CCN2C(=O)[C@H]1[C@H](C)O | 1.02% (inactive)
O=C(Nc1ccc(N2CCN(C(=O)c3ccccc3)CC2)c(Cl)c1)c1ncn[nH]1 | -4.97% (inactive)
Cc1ccccc1N1CCN(C(=O)c2cccnc2)CC1 | -0.77% (inactive)
O=C(Nc1n[nH]c(C(F)(F)F)n1)c1cccs1 | 0.59% (inactive)
CCCOc1cccc(C(=O)Nc2ccccc2C(=O)N2CCN(C)CC2)c1 | 0.64% (inactive)
O=C(OCC(=O)N1CCCC1)c1ccc(Cl)nc1 | 4.11% (inactive)
CN(C)/C(=N\OC(=O)c1ccccc1)c1nonc1N | 0.81% (inactive)
CC1CCN(S(=O)(=O)c2ccc3[nH]c(=O)ccc3c2)CC1 | 2.13% (inactive)
O=C(NCc1ccccc1)[C@@H]1CSC2c3ccccc3C(=O)N21 (stereo partly specified) | 18.5% (active)
CCCCN(C1CCS(=O)(=O)C1)S(=O)(=O)c1ccc(C(C)C)cc1 (stereo unspecified) | 0.44% (inactive)
Cc1nc(Cl)c(C#N)c2c1CCCC2 | 8.75% (inactive)
O=C(NCc1ccccc1)[C@H]1CCCN1C(=O)[C@H]1CCCN1C(=O)N1CCOCC1 | -0.82% (inactive)
COc1ccc(NC(=O)CCN2C(=O)/C(=C/c3ccc4c(c3)OCO4)SC2=S)cc1 | -1.87% (inactive)
O=C(Nc1cccc(F)c1)NC1CCCCCCC1 | 12% (active)
CC1CCN(C(=O)COC(=O)c2cc(S(=O)(=O)N3CCOCC3)ccc2Cl)CC1 | -2.18% (inactive)
CCc1ccc(N(CC(=O)NCc2cccnc2)S(=O)(=O)c2ccccc2)cc1 | -1.98% (inactive)
O=C(C1CCCN1S(=O)(=O)c1ccccc1)N1CCc2ccccc2C1 (stereo unspecified) | 3.88% (inactive)
COc1cc(-c2nnc(NC(=O)C3=COCCO3)o2)cc(OC)c1OC | 1.27% (inactive)
Cc1ccc(C(=O)Cc2nnc(C)s2)cc1 | -0.4% (inactive)
CCOC(=O)c1ccc(NC(=S)N2CCCC2)cc1 | -1.43% (inactive)
COc1cccc(NC(=O)CCNS(=O)(=O)c2ccc3c(c2)oc(=O)n3C)c1 | 3.31% (inactive)
COC(=O)CN1C(=O)[C@H]2[C@@H](/C=C/c3ccccc3)N3C(=O)CN(CC4CC4)C(=O)[C@@]3(Cc3ccccc3)[C@H]2C1=O | -1.86% (inactive)
O=C(COC(=O)CNS(=O)(=O)c1ccccc1)NC12CC3CC(CC(C3)C1)C2 | -1.46% (inactive)
COc1ccc(N2C(=O)c3ccccc3NC2c2ccc(OC)c(CN3CCOCC3)c2)cc1 (stereo unspecified) | 0.23% (inactive)
COc1cccc(CNC(=O)C2CCCN(c3ncnc4c3nc3n4CCCCC3)C2)c1 (stereo unspecified) | 0.12% (inactive)

Compound | inhibition
CC(=O)Nc1ccc(NC(=O)[C@@H](NC(=O)c2cccc(C)c2)C(C)C)cc1 | 1.63% (inactive)
COc1cc(NC(=O)CSC(=S)N2CCCC2)c(OC)cc1Cl | 6.87% (inactive)
COc1ccc(CCNC(=O)CSc2nc3[nH]ncc3c(=O)n2-c2cccc(C(F)(F)F)c2)cc1OC | -1.55% (inactive)
O=C(NCC(c1ccco1)N1CCc2ccccc21)c1cccc(F)c1 (stereo unspecified) | -8.09% (inactive)
COc1ccc(N2CCC(CNC(=S)Nc3c(C)cccc3C)C2)cc1 (stereo unspecified) | -3.26% (inactive)
COC(=O)c1ccc2c(c1)S(=O)(=O)NC2C (stereo unspecified) | -0.32% (inactive)
Cc1ccc(NS(=O)(=O)c2ccc(C(C)C)cc2)cc1S(=O)(=O)N1CCOCC1 | -0.97% (inactive)
COc1cc(NC(=O)CCS(=O)(=O)c2ccc3c(c2)oc(=O)n3C)cc(OC)c1 | 12.5% (active)
COC(=O)[C@@]12CCCCC3=C1N(CCC3)C(=O)[C@H]2CC(=O)NCc1cccc2ccccc12 | -3.03% (inactive)
Cc1cccc(NC(=O)CN2CCN(CC(=O)NCC3(N4CCCCC4)CCCCC3)CC2)c1C | -4.34% (inactive)
O=C(NCc1ccccc1)C1c2ccccc2OCC(=O)N1C1CC1 (stereo unspecified) | 4.12% (inactive)
CC(C)Cn1c(N)c(C(=O)NCc2cccs2)c2nc3ccccc3nc21 | 44% (active)
C[C@H](NC(=O)c1ccccc1Cl)C(=O)OCC(=O)N1CCN(c2ccccc2)CC1 | -4.27% (inactive)
O=C(Cn1nnc(N2CCCCC2)n1)c1ccc(Cl)c(Cl)c1 | 2.76% (inactive)
Cc1ccccc1NC(=O)Cn1cc(C(=O)C2CC2)c2ccccc21 | 2.47% (inactive)
O=C(NNC1CC(=O)N(c2cccc(Cl)c2)C1=O)c1cccnc1 (stereo unspecified) | 0.41% (inactive)
O=C(Nn1cc(C(=O)N2CCN(c3ccccc3F)CC2)c2ccccc2c1=O)c1cnccn1 | 12.8% (active)
COC(=O)C(C)Oc1ccc2c(c1)O/C(=C\c1cccc(Br)c1)C2=O (stereo unspecified) | 1.78% (inactive)
Nc1nc(Nc2ccccc2)nc(NCCO)c1[N+](=O)[O-] | 7.49% (inactive)
CC(C)NC(=O)C1(C)CCCCN1Cc1cccc(C(F)(F)F)c1 (stereo unspecified) | -3.05% (inactive)
CCOC(=O)C1=C(CC)Nc2ccccc2N=C1N | 3.99% (inactive)
COC(=O)[C@@]12CCCCC=C1N(CCc1ccc(Cl)cc1)C(=O)[C@H]2CC(=O)NCc1ccc(OC)c(OC)c1 | -3.3% (inactive)
COc1ccc(NC(=O)C(Br)C(C)C)cc1 (stereo unspecified) | -2.35% (inactive)
O=C1NC[C@H](Cc2ccc(O)cc2)N(C[C@H]2CCCN2C[C@H](Cc2ccccc2)N2C[C@H](Cc3ccccc3)N(CCc3ccccc3)C(=O)C2=O)C1=O | -1.45% (inactive)
